Test results as given in PubChem BioAssay (NCI).
Values joined by “and” are separate entries in the source; they are usually repeats but may differ in a detail not shown here. Identical values can stand only once. About 79,000 compounds went through this panel and 15% of them were active in at least one assay; those are over-represented in the sample as a whole. Rule as the data show it: active = growth inhibition above about 70%; inactive = the rest.

Assays:
[1] = NCI Yeast Anticancer Drug Screen. Data for the rad50 strain (AID 155);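 also: 0% = growth of vehicle-only cultures of the same strain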; details: S. cerevisiae rad50 strain growth inhibition, hits give high values; at 50.0 µM unless noted
Method in brief: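 Vehicle-treated cultures provide the reference for the growth inhibition reported for compound-exposed, repair-deficient yeast.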

[2] = NCI Yeast Anticancer Drug Screen. Data for the mec2-1 strain (AID 157); details: S. cerevisiae mec2-1 strain, hits give high values; at 50.0 µM unless noted
Method in brief: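 Vehicle-treated cultures served as reference for growth inhibition of compound-exposed mec2-1 yeast.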

[3] = NCI Yeast Anticancer Drug Screen. Data for the sgs1 mgt1 strain (AID 161);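 also: 0% = growth of cultures given vehicle only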; details: S. cerevisiae sgs1 mgt1 strain, hits give high values; at 50.0 µM unless noted
Method in brief: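 Test agents were incubated with a DNA-repair-mutant yeast strain. Growth was then read and compared against vehicle-treated controls.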

[4] = NCI Yeast Anticancer Drug Screen. Data for the cln2 rad14 strain (AID 165);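 also: 0% = growth equal to vehicle treated cultures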; details: S. cerevisiae cln2 rad14 strain, hits give high values; at 50.0 µM unless noted
Method in brief: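 Each compound was tested on cln2 rad14 yeast. Inhibition of growth was calculated against vehicle-exposed controls.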

[5] = NCI Yeast Anticancer Drug Screen. Data for the bub3 strain (AID 167); details: S. cerevisiae bub3 mutant strain, hits give high values; at 50.0 µM unless noted
Method in brief: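 Mutant yeast screening strain plus compound; vehicle-treated cultures serve as the 0% inhibition reference.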

[6] = NCI Yeast Anticancer Drug Screen. Data for the mlh1 rad18 strain (AID 175); details: S. cerevisiae mlh1 rad18 strain growth inhibition, hits give high values; at 50.0 µM unless noted
Method in brief: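 Vehicle-treated cultures served as the reference for growth inhibition in a yeast strain carrying DNA damage repair alterations exposed to each compound.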

Measured: growth inhibition

O=C1/C(=C/c2cccnc2)SC(=S)N1Cc1ccco1
inactive: [1] 2.7% | [2] -21.1% | [3] -8.85% | [4] 40% | [5] -6.45% | [6] 1.45%

CC1CN(CCO)CCN1Cc1ccccc1 (stereo not given)
inactive: [1] -12.6% | [2] -12.3% | [3] -16.6% | [4] -5.1% | [5] -12.6% | [6] -5.8%

CCCCN1C(=O)CC2[C@@H]3CCc4cc(OC(C)=O)ccc4C3CC[C@]2(C)C1=O (stereo not given in full)
inactive: [1] 11.3% | [2] 4.15% | [3] 5.45% | [4] 26.6% | [5] -7.3% | [6] -0.1%

Cc1cc(C)c(CC(C)C)c(C)c1
inactive: [1] 1.85% | [2] 6.25% | [3] 17.4% | [4] 31.4% | [5] 2.4% | [6] -2.45%

Nc1[nH]c(=O)[nH]c(=O)c1[N+](=O)[O-]
inactive: [1] 5.4% | [2] -6.8% | [3] -7.1% | [4] -8.5% | [5] -9.35% | [6] -3.15%

CN(C)c1ccc(/C=C(\NC(=O)c2ccccc2)c2nc3ccccc3c(=O)o2)cc1
inactive: [1] 8.45% | [2] 10.3% | [3] 3.95% | [4] 11.5% | [5] -15.8% | [6] -9.3%

O=C1c2ccccc2C(=O)N1CCCCCCCCCCN1C(=O)c2ccccc2C1=O
inactive: [1] 33% | [2] -10.3% | [3] 17.3% | [4] 2.75% | [5] -3.75% | [6] -7.15%

O=C(O)C1CC(=O)N(Cc2ccccc2)C1 (stereo not given)
inactive: [1] 32.8% | [2] 33.3% | [3] 34.6% | [4] 6.45% | [5] 26.7% | [6] 34%

O=C(CCl)Oc1ccc(C(=O)O)cc1
inactive: [1] -1.1% | [2] -3.55% | [3] -1.8% | [4] -3.65% | [5] 0.85% | [6] -6.7%

Cc1ccc(C=NC23CC4CC(CC(C4)C2)C3)cc1
inactive: [1] -3.3% | [2] -28.6% | [3] -24.2% | [4] -24.9% | [5] -35.9% | [6] -20.4%

CC(c1cccc(O)c1)N(C)C (stereo not given)
inactive: [1] 5.9% | [2] -2.2% | [3] 0.7% | [4] -10.4% | [5] 1.25% | [6] -3.85%

CC1(c2ccccc2)C(=O)c2ccccc2-c2ccccc21 (stereo not given)
inactive: [1] 63.5% | [2] 48.4% | [3] 63.8% | [4] 3.45% | [5] 24.7% | [6] 24%

N#CC(C#N)=C1SC(=Nc2ccccc2)C(=Nc2ccccc2)N1c1ccccc1
inactive: [1] 11.6% | [2] 6.05% | [3] 19.2% | [4] 7.1% | [5] 21.6% | [6] 16.4%

COc1ccc(OCc2ccc(OC)c(OC)c2)cc1
inactive: [1] 7.2% | [2] -3.7% | [3] -11.2% | [4] -10.7% | [5] -8.15% | [6] -7.35%

O=C(NC(=O)c1ccccc1)Oc1cccc2ccccc12
inactive: [1] 18.3% | [2] -0.1% | [3] 20.1% | [4] 7.85% | [5] 10.7% | [6] 22.8%

CCN(CC)c1ccc(C(c2ccc(N(CC)CC)cc2Cl)c2cccc3ccccc23)c(Cl)c1
inactive: [1] 24.8% | [2] 19.8% | [3] 30.3% | [4] 36.2% | [5] 22.4% | [6] 7.85%

O=S1(=O)OCCOS(=O)(=O)C1Cc1nc2ccccc2[nH]1
inactive: [1] 3.25% | [2] 15.8% | [3] 1.25% | [4] 56.9% | [5] -0.05% | [6] 37.1%

CC(=O)CC(=O)Nc1nc2ccccc2s1
inactive: [1] -4.45% | [2] 2.65% | [3] 9.05% | [4] -13.2% | [5] -7.5% | [6] 15.2%

Nc1ncnc2c1ncn2C1OC(COP(=O)(O)O)C(O)C1O (stereo not given)
inactive: [1] -9.65% and -9.3% | [2] 1.65% and -12.6% | [3] 15.6% and -9.1% | [4] 2.95% and 9.25% | [5] 0.85% and -17.9% | [6] -9% and -13.2%

O=C(Nc1cccc2ccccc12)c1ccc(Cl)cc1Cl
inactive: [1] 4.15% | [2] 14.9% | [3] 21.5% | [4] 1.35% | [5] 8.55% | [6] 4.65%

O=C(Nc1nccs1)c1ccccc1F
inactive: [1] 3.8% | [2] -0.9% | [3] -12.2% | [4] -53.3% | [5] -8.45% | [6] -3.15%

CCCSc1nn2cc(NC(=O)OC)nc2s1
inactive: [1] -13.5% | [2] -8.7% | [3] -3.75% | [4] -24.5% | [5] 7.05% | [6] -6.5%

O=C(NC1CCCCC1)/C(=C\c1ccccc1)NC(=O)c1ccccc1
inactive: [1] -26.8% | [2] -48.4% | [3] -28.6% | [4] 0.05% | [5] -6.8% | [6] -27.4%

COP(=O)(OC)/C(=C/c1cn(C(C)=O)c2ccccc12)NC(C)=O
inactive: [1] -21% | [2] -49.9% | [3] -13.1% | [4] 13.1% | [5] 15.4% | [6] -8.25%

CCN(CC)c1ccc(N=Nc2ccc(-c3nc4cccnc4o3)cc2)cc1
inactive: [1] -21.4% | [2] -19.2% | [3] -22.9% | [4] -1.7% | [5] 2.15% | [6] -39.3%

CO[C@@H]1C2=CC=CC=C[C@H]2n2c(=O)n(-c3ccccc3)c(=O)n21
inactive: [1] -10.2% | [2] 18.6% | [3] 18.4% | [4] -14.4% | [5] -1.15% | [6] 13.2%

O=C1CC(Cc2n[nH]c3c2CCCC3)CC(=O)N1
inactive: [1] 4.2% | [2] 3.8% | [3] -4.8% | [4] 7.35% | [5] -2.15% | [6] -7.75%

CCCCN(CCCC)CC(=O)NC(=O)c1ccccc1
inactive: [1] -9.55% | [2] -5.55% | [3] 3.35% | [4] -38.5% | [5] 10.8% | [6] -14.3%

CC1(C)COC2(CCCCC2)OC1
inactive: [1] 12.8% | [2] 4.4% | [3] -10.6% | [4] -30.1% | [5] -1.7% | [6] 8.95%

COC1OC(COS(=O)(=O)c2ccc(C)cc2)C(OS(=O)(=O)c2ccc(C)cc2)C(OS(=O)(=O)c2ccc(C)cc2)C1OS(=O)(=O)c1ccc(C)cc1 (stereo not given)
inactive: [1] -7.45% | [2] -16.5% | [3] -11.7% | [4] -8.6% | [5] 0.75% | [6] 18.6%

CCCCCC(Br)C(Br)CC(Br)C(Br)CC(Br)C(Br)CCCCC(=O)O (stereo not given)
inactive: [1] 11.2% | [2] -5.8% | [3] 9.6% | [4] -31.9% | [5] -0.7% | [6] 22.6%

CCOC(=O)C1=C(C)O/C(=C/c2cccc(Cl)c2)C1=O
inactive: [1] 42% | [2] 35.2% | [3] 31.1% | [4] 45.9% | [5] 47% | [6] 56.1%

Cc1nc2ccncc2[nH]1
inactive: [1] -7.7% | [2] -1.3% | [3] -17.4% | [4] 0.05% | [5] -10.6% | [6] -8.2%

[N-]=[N+]=Nc1c2c(nc3ccccc13)CCCC2
inactive: [1] -38.1% | [2] -10.2% | [3] -21.4% | [4] -51.1% | [5] 0.3% | [6] -4.4%

Cc1ccc(S(=O)(=O)N(C)CCCC#N)cc1
inactive: [1] -11.4% | [2] -16.3% | [3] 6.2% | [4] -3.1% | [5] -6.6% | [6] -19.6%

CN1N=C(c2ccncc2)OC1c1cccc(C(F)(F)F)c1 (stereo not given)
inactive: [1] -63.6% | [2] -65.9% | [3] -32.8% | [4] -3.6% | [5] 0.75% | [6] -21.3%

NC(=O)CSCC(N)=O
inactive: [1] 0.75% | [2] -13.9% | [3] 3.45% | [4] 6.05% | [5] -2.75% | [6] 22%

CCOc1ccc(OCC)c(NC=O)c1
inactive: [1] -9% | [2] -20.1% | [3] -6.75% | [4] 8.4% | [5] -11.8% | [6] 2.95%

C[C@@]1([N+](=O)[O-])CC2CCC1C2 (stereo not given in full)
inactive: [1] -3.9% | [2] -12.5% | [3] -16.4% | [4] -6.45% | [5] 2.55% | [6] -9.55%

O=c1ccc2ccccc2cc1
inactive: [1] 14.3% | [2] -18.6% | [3] 20.8% | [4] -39.9% | [5] 8.15% | [6] 8.4%
